# Source: PubChem BioAssay (NCI)
# This is part of a sample that, as a whole, favours compounds with a hit. Of some 83,000 tested, about 20% had one in any assay.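 Testing used 96-well plates and a 48-hour single-concentration exposure. Example: -40 means 40% of the starting cells died.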 Unmarked numbers belong to inactive results. Activity calls are given as the source filed them. The calls were made as follows: active = growth percent below 10; inactive = the rest.
# Tests used:
# Test in all cases: NCI-60 one-dose screen, 48 h (100 = growth as untreated, 0 = no growth, -100 = all killed)
# NCI-H23 lung = tested on: NCI-H23 lung
# NCI-H226 lung = tested on: NCI-H226 lung
# NCI-H322M lung = tested on: NCI-H322M lung
# HOP-62 NSCLC = tested on: HOP-62 NSCLC
# NCI-H460 lung = tested on: NCI-H460 lung
# HOP-92 NSCLC = tested on: HOP-92 NSCLC
# NCI-H522 lung = tested on: NCI-H522 lung
# A549/ATCC NSCLC = tested on: A549/ATCC NSCLC
# 786-0 renal = tested on: 786-0 renal
# COLO 205 colon = tested on: COLO 205 colon
# DU-145 prostate = tested on: DU-145 prostate
# K-562 leukemia = details: 10 µM unless noted
# MALME-3M melanoma = tested on: MALME-3M melanoma
# MDA-MB-231 breast = tested on: MDA-MB-231 breast
# RXF 393 renal = tested on: RXF 393 renal
# SF-268 CNS = tested on: SF-268 CNS
# SF-295 CNS = tested on: SF-295 CNS
# SF-539 CNS = tested on: SF-539 CNS
# UACC-257 melanoma = tested on: UACC-257 melanoma
# M14 melanoma = tested on: M14 melanoma
smiles,measurement,setting,value
O=C(NN1C(=O)/C(=C/C=C/c2ccc([N+](=O)[O-])o2)SC1=S)c1ccncc1,growth,NCI-H23 lung; 10 µM unless noted,-88.8% (active)
same,growth,NCI-H226 lung; 10 µM unless noted,-52.7% (active)
same,growth,NCI-H322M lung; 10 µM unless noted,-16.3% (active)
same,growth,HOP-62 NSCLC; 10 µM unless noted,-97.5% (active)
same,growth,NCI-H460 lung; 10 µM unless noted,-53.6% (active)
same,growth,HOP-92 NSCLC; 10 µM unless noted,-85.1% (active)
same,growth,NCI-H522 lung; 10 µM unless noted,-83.8% (active)
same,growth,A549/ATCC NSCLC; 10 µM unless noted,-34.7% (active)
same,growth,786-0 renal; 10 µM unless noted,-79.9% (active)
same,growth,COLO 205 colon; 10 µM unless noted,-96.9% (active)
same,growth,DU-145 prostate; 10 µM unless noted,-95% (active)
same,growth,K-562 leukemia,3.03% (active)
same,growth,MALME-3M melanoma; 10 µM unless noted,-91.7% (active)
same,growth,MDA-MB-231 breast; 10 µM unless noted,-96.5% (active)
same,growth,RXF 393 renal; 10 µM unless noted,-93.6% (active)
same,growth,SF-268 CNS; 10 µM unless noted,-75.7% (active)
same,growth,SF-295 CNS; 10 µM unless noted,-82.8% (active)
same,growth,SF-539 CNS; 10 µM unless noted,-100% (active)
same,growth,UACC-257 melanoma; 10 µM unless noted,-86.7% (active)
same,growth,M14 melanoma; 10 µM unless noted,-67.9% (active)
N/C(=N\c1nc2ccccc2s1)NC(=O)Nc1ccccc1F,growth,NCI-H23 lung; 10 µM unless noted,19.9%
same,growth,NCI-H226 lung; 10 µM unless noted,46.2%
same,growth,NCI-H322M lung; 10 µM unless noted,54.5%
same,growth,HOP-62 NSCLC; 10 µM unless noted,0.224% (active)
same,growth,NCI-H460 lung; 10 µM unless noted,30.2%
same,growth,HOP-92 NSCLC; 10 µM unless noted,19.3%
same,growth,NCI-H522 lung; 10 µM unless noted,-45.5% (active)
same,growth,A549/ATCC NSCLC; 10 µM unless noted,47.5%
same,growth,786-0 renal; 10 µM unless noted,17.7%
same,growth,COLO 205 colon; 10 µM unless noted,-33% (active)
same,growth,DU-145 prostate; 10 µM unless noted,9.55% (active)
same,growth,K-562 leukemia,13.1%
same,growth,MALME-3M melanoma; 10 µM unless noted,33.3%
same,growth,MDA-MB-231 breast; 10 µM unless noted,19.9%
same,growth,RXF 393 renal; 10 µM unless noted,-1.57% (active)
same,growth,SF-268 CNS; 10 µM unless noted,47.2%
same,growth,SF-295 CNS; 10 µM unless noted,2.32% (active)
same,growth,SF-539 CNS; 10 µM unless noted,-40.1% (active)
same,growth,UACC-257 melanoma; 10 µM unless noted,84.5%
same,growth,M14 melanoma; 10 µM unless noted,31.1%
CC/C(=C(/c1ccc(O)cc1)c1ccc(OCCN(C)C(=O)CCOCCNC(=O)Cc2ccc3c(c2)CN([C@@H]2CCC(=O)NC2=O)C3=O)cc1)c1ccccc1,growth,NCI-H23 lung; 1 µM,98.2%
same,growth,NCI-H23 lung; 10 µM,92.8%
same,growth,NCI-H226 lung; 1 µM,93.9%
same,growth,NCI-H226 lung; 10 µM,47%
same,growth,NCI-H322M lung; 1 µM,88.1%
same,growth,NCI-H322M lung; 10 µM,67%
same,growth,HOP-62 NSCLC; 1 µM,82.5%
same,growth,HOP-62 NSCLC; 10 µM,52.3%
same,growth,NCI-H460 lung; 1 µM,130%
same,growth,NCI-H460 lung; 10 µM,103%
same,growth,HOP-92 NSCLC; 1 µM,22.2%
same,growth,HOP-92 NSCLC; 10 µM,20.8%
same,growth,NCI-H522 lung; 1 µM,92%
same,growth,NCI-H522 lung; 10 µM,91.2%
same,growth,A549/ATCC NSCLC; 1 µM,93.1%
same,growth,A549/ATCC NSCLC; 10 µM,87.8%
same,growth,786-0 renal; 1 µM,97.2%
same,growth,786-0 renal; 10 µM,84.2%
same,growth,COLO 205 colon; 1 µM,102%
same,growth,COLO 205 colon; 10 µM,62.3%
same,growth,DU-145 prostate; 1 µM,109%
same,growth,DU-145 prostate; 10 µM,101%
same,growth,MALME-3M melanoma; 1 µM,42.7%
same,growth,MALME-3M melanoma; 10 µM,13.3%
same,growth,MDA-MB-231 breast; 1 µM,11%
same,growth,MDA-MB-231 breast; 10 µM,-5.68% (active)
same,growth,RXF 393 renal; 1 µM,104%
same,growth,RXF 393 renal; 10 µM,93.8%
same,growth,SF-268 CNS; 1 µM,96.5%
same,growth,SF-268 CNS; 10 µM,72.6%
same,growth,SF-295 CNS; 1 µM,103%
same,growth,SF-295 CNS; 10 µM,94.7%
same,growth,SF-539 CNS; 1 µM,87.9%
same,growth,SF-539 CNS; 10 µM,78.4%
same,growth,UACC-257 melanoma; 1 µM,91%
same,growth,UACC-257 melanoma; 10 µM,96.1%
same,growth,M14 melanoma; 1 µM,92.2%
same,growth,M14 melanoma; 10 µM,65%
O=C(N/N=C/c1c[nH]c2ccccc12)Nc1ccccc1Cl,growth,NCI-H23 lung; 10 µM unless noted,1.51% (active)
same,growth,NCI-H226 lung; 10 µM unless noted,19.8%
same,growth,NCI-H322M lung; 10 µM unless noted,41.7%
same,growth,HOP-62 NSCLC; 10 µM unless noted,18.4%
same,growth,NCI-H460 lung; 10 µM unless noted,1.98% (active)
same,growth,HOP-92 NSCLC; 10 µM unless noted,3.23% (active)
same,growth,NCI-H522 lung; 10 µM unless noted,-41.8% (active)
same,growth,A549/ATCC NSCLC; 10 µM unless noted,15.2%
same,growth,786-0 renal; 10 µM unless noted,-41.4% (active)
same,growth,COLO 205 colon; 10 µM unless noted,-39.7% (active)
same,growth,DU-145 prostate; 10 µM unless noted,6.12% (active)
same,growth,K-562 leukemia,12.2%
same,growth,MALME-3M melanoma; 10 µM unless noted,33.3%
same,growth,MDA-MB-231 breast; 10 µM unless noted,16.5%
same,growth,RXF 393 renal; 10 µM unless noted,-36.1% (active)
same,growth,SF-268 CNS; 10 µM unless noted,7.97% (active)
same,growth,SF-295 CNS; 10 µM unless noted,-37.1% (active)
same,growth,SF-539 CNS; 10 µM unless noted,-10.7% (active)
same,growth,UACC-257 melanoma; 10 µM unless noted,43.8%
same,growth,M14 melanoma; 10 µM unless noted,10.9%
Cc1ccc(Cl)cc1NC(=O)Nc1nc2ccc([N+](=O)[O-])cc2s1,growth,NCI-H23 lung; 10 µM unless noted,-28.6% (active)
same,growth,NCI-H226 lung; 10 µM unless noted,-9.03% (active)
same,growth,NCI-H322M lung; 10 µM unless noted,-6.17% (active)
same,growth,HOP-62 NSCLC; 10 µM unless noted,-68.1% (active)
same,growth,NCI-H460 lung; 10 µM unless noted,-41.5% (active)
same,growth,HOP-92 NSCLC; 10 µM unless noted,-28.6% (active)
same,growth,NCI-H522 lung; 10 µM unless noted,-36.8% (active)
same,growth,A549/ATCC NSCLC; 10 µM unless noted,-25.8% (active)
same,growth,786-0 renal; 10 µM unless noted,-27.9% (active)
same,growth,COLO 205 colon; 10 µM unless noted,-87.9% (active)
same,growth,DU-145 prostate; 10 µM unless noted,18.6%
same,growth,K-562 leukemia,1.86% (active)
same,growth,MALME-3M melanoma; 10 µM unless noted,-24.4% (active)
same,growth,MDA-MB-231 breast; 10 µM unless noted,-42.2% (active)
same,growth,RXF 393 renal; 10 µM unless noted,-22.7% (active)
same,growth,SF-268 CNS; 10 µM unless noted,27.5%
same,growth,SF-295 CNS; 10 µM unless noted,-45.4% (active)
same,growth,SF-539 CNS; 10 µM unless noted,-33.9% (active)
same,growth,UACC-257 melanoma; 10 µM unless noted,-20.9% (active)
same,growth,M14 melanoma; 10 µM unless noted,-33.5% (active)
N/C(=N\c1nc2ccccc2s1)NC(=O)Nc1ccccc1[N+](=O)[O-],growth,NCI-H23 lung; 10 µM unless noted,14.3%
same,growth,NCI-H226 lung; 10 µM unless noted,29.1%
same,growth,NCI-H322M lung; 10 µM unless noted,39.9%
same,growth,HOP-62 NSCLC; 10 µM unless noted,30.1%
same,growth,NCI-H460 lung; 10 µM unless noted,11.1%
same,growth,HOP-92 NSCLC; 10 µM unless noted,-5.71% (active)
same,growth,NCI-H522 lung; 10 µM unless noted,-50.1% (active)
same,growth,A549/ATCC NSCLC; 10 µM unless noted,16.8%
same,growth,786-0 renal; 10 µM unless noted,11%
same,growth,COLO 205 colon; 10 µM unless noted,-72% (active)
same,growth,DU-145 prostate; 10 µM unless noted,1.45% (active)
same,growth,K-562 leukemia,10.6%
same,growth,MALME-3M melanoma; 10 µM unless noted,44.6%
same,growth,MDA-MB-231 breast; 10 µM unless noted,-1.5% (active)
same,growth,RXF 393 renal; 10 µM unless noted,36.4%
same,growth,SF-268 CNS; 10 µM unless noted,23%
same,growth,SF-295 CNS; 10 µM unless noted,1.71% (active)
same,growth,SF-539 CNS; 10 µM unless noted,-41.1% (active)
same,growth,UACC-257 melanoma; 10 µM unless noted,60.1%
same,growth,M14 melanoma; 10 µM unless noted,16.3%
